# PubChem BioAssay AID1159580 (chemical genetic matrix, 2015)
# About 2,000 (36%) of roughly 5,500 compounds were called active. Roughly 18% stayed inconclusive and do not appear here. The list shows a part of the results. Values without a mark were called inactive. No stated cut-off is given here; in the data, active means normalized growth mostly below about 0.91 (no sharp cut-off); inconclusive means no clear call, values can overlap the other calls; inactive means mostly above about 0.92.
# Experiment: chemical genetic growth profiling, strain panel (AID 1159580);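 further: tested at 20 µM; growth read once vehicle control cultures reached saturation at 30 °C; 1 = growth at the plate median or of vehicle wells; lower values mean less growth of the strain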
# Conditions: growth OD
smiles,measurement,setting,value
O=C(O)c1cc2ccccc2c(Cc2c(O)c(C(=O)O)cc3ccccc23)c1O,normalized growth,"S. cerevisiae deletion strains, locus YJR043C, strain POL32, hits give low values",1.01
same,normalized growth,"S. cerevisiae deletion strains, locus YJR066W, strain TOR1, hits give low values",0.819 (active)
same,normalized growth,"S. cerevisiae deletion strains, locus YKL009W, strain mrt4, hits give low values",0.989
same,normalized growth,"S. cerevisiae deletion strains, locus YKL068W, hits give low values",1.01
same,normalized growth,"S. cerevisiae deletion strains, locus YKL085W, strain MDH1 (second series), hits give low values",1
same,normalized growth,"S. cerevisiae deletion strains, locus YKL085W, strain MDH1, hits give low values",1
same,normalized growth,"S. cerevisiae deletion strains, locus YKL160W, strain elf1, hits give low values",1
same,normalized growth,"S. cerevisiae deletion strains, locus YKR001C, strain vps1, hits give low values",0.966
same,normalized growth,"S. cerevisiae deletion strains, locus YKR026C, strain gcn3, hits give low values",0.998
same,normalized growth,"S. cerevisiae deletion strains, locus YKR091W, strain srl3, hits give low values",1
same,normalized growth,"S. cerevisiae deletion strains, locus YLL001W, strain dnm1, hits give low values",0.996
same,normalized growth,"S. cerevisiae deletion strains, locus YLL026W, hits give low values",1
same,normalized growth,"S. cerevisiae deletion strains, locus YLL041C, strain sdh2, hits give low values",0.992
same,normalized growth,"S. cerevisiae deletion strains, locus YLR027C, strain aat2, hits give low values",0.999
same,normalized growth,"S. cerevisiae deletion strains, locus YLR039C, strain RIC1, hits give low values",0.996
same,normalized growth,"S. cerevisiae deletion strains, locus YLR058C, strain SHM2, hits give low values",1
same,normalized growth,"S. cerevisiae deletion strains, locus YLR102C, strain apc9, hits give low values",0.994
same,normalized growth,"S. cerevisiae deletion strains, locus YLR113W, strain HOG1, hits give low values",0.847 (active)
same,normalized growth,"S. cerevisiae deletion strains, locus YLR221C, strain rsa3, hits give low values",0.99
same,normalized growth,"S. cerevisiae deletion strains, locus YLR258W, strain gsy2, hits give low values",0.996
same,normalized growth,"S. cerevisiae deletion strains, locus YLR262C, strain YPT6 (second series), hits give low values",1.01
same,normalized growth,"S. cerevisiae deletion strains, locus YLR262C, strain YPT6, hits give low values",1.07
same,normalized growth,"S. cerevisiae deletion strains, locus YLR268W, strain sec22, hits give low values",0.993
same,normalized growth,"S. cerevisiae deletion strains, locus YLR320W, strain mms22, hits give low values",0.991
same,normalized growth,"S. cerevisiae deletion strains, locus YLR330W, strain CHS5, hits give low values",0.996
same,normalized growth,"S. cerevisiae deletion strains, locus YLR342W, strain FKS1 (second series), hits give low values",0.972
same,normalized growth,"S. cerevisiae deletion strains, locus YLR342W, strain FKS1, hits give low values",0.998
same,normalized growth,"S. cerevisiae deletion strains, locus YLR357W, strain rsc2, hits give low values",0.99
same,normalized growth,"S. cerevisiae deletion strains, locus YLR370C, strain arc18, hits give low values",1.01
same,normalized growth,"S. cerevisiae deletion strains, locus YLR371W, strain rom2, hits give low values",0.966
same,normalized growth,"S. cerevisiae deletion strains, locus YLR384C, strain iki3, hits give low values",0.988
same,normalized growth,"S. cerevisiae deletion strains, locus YLR418C, strain cdc73, hits give low values",0.93
same,normalized growth,"S. cerevisiae deletion strains, locus YML016C, strain PPZ1, hits give low values",0.978
same,normalized growth,"S. cerevisiae deletion strains, locus YML032C, strain rad52, hits give low values",0.994
same,normalized growth,"S. cerevisiae deletion strains, locus YML120C, strain ndi1, hits give low values",1
same,normalized growth,"S. cerevisiae deletion strains, locus YML124C, strain tub3, hits give low values",0.994
same,normalized growth,"S. cerevisiae deletion strains, locus YMR058W, strain fet3, hits give low values",1
same,normalized growth,"S. cerevisiae deletion strains, locus YMR078C, strain ctf18, hits give low values",0.984
same,normalized growth,"S. cerevisiae deletion strains, locus YMR125W, strain sto1, hits give low values",1
same,normalized growth,"S. cerevisiae deletion strains, locus YMR129W, hits give low values",0.997
same,normalized growth,"S. cerevisiae deletion strains, locus YMR205C, strain PFK2, hits give low values",1.01
same,normalized growth,"S. cerevisiae deletion strains, locus YMR223W, strain ubp8, hits give low values",1
same,normalized growth,"S. cerevisiae deletion strains, locus YMR231W, strain pep5, hits give low values",1
same,normalized growth,"S. cerevisiae deletion strains, locus YMR263W, strain SAP30, hits give low values",0.999
same,normalized growth,"S. cerevisiae deletion strains, locus YMR307W, strain GAS1, hits give low values",1.1
same,normalized growth,"S. cerevisiae deletion strains, locus YNL067W, strain RPL9B, hits give low values",1.01
same,normalized growth,"S. cerevisiae deletion strains, locus YNL071W, strain lat1, hits give low values",0.987
same,normalized growth,"S. cerevisiae deletion strains, locus YNL183C, strain NPR1, hits give low values",0.829 (active)
same,normalized growth,"S. cerevisiae deletion strains, locus YNL209W, strain ssb2, hits give low values",1
same,normalized growth,"S. cerevisiae deletion strains, locus YNL233W, strain BNI4, hits give low values",1.01
same,normalized growth,"S. cerevisiae deletion strains, locus YNL248C, strain rpa49, hits give low values",0.984
same,normalized growth,"S. cerevisiae deletion strains, locus YNL250W, strain rad50, hits give low values",1.01
same,normalized growth,"S. cerevisiae deletion strains, locus YNL271C, strain bni1, hits give low values",1.01
same,normalized growth,"S. cerevisiae deletion strains, locus YNL298W, strain CLA4, hits give low values",0.983
same,normalized growth,"S. cerevisiae deletion strains, locus YNL307C, strain MCK1, hits give low values",0.996
same,normalized growth,"S. cerevisiae deletion strains, locus YNL322C, strain KRE1 (second series), hits give low values",1.02
same,normalized growth,"S. cerevisiae deletion strains, locus YNR049C, strain mso1, hits give low values",1
same,normalized growth,"S. cerevisiae deletion strains, locus YNR052C, strain pop2, hits give low values",0.981
same,normalized growth,"S. cerevisiae deletion strains, locus YOL012C, strain htz1",0.665
same,normalized growth,"S. cerevisiae deletion strains, locus YOL147C, strain pex11, hits give low values",1
same,normalized growth,"S. cerevisiae deletion strains, locus YOR001W, strain rrp6, hits give low values",1.01
same,normalized growth,"S. cerevisiae deletion strains, locus YOR061W, strain CKA2, hits give low values",0.984
same,normalized growth,"S. cerevisiae deletion strains, locus YOR069W, strain VPS5, hits give low values",0.999
same,normalized growth,"S. cerevisiae deletion strains, locus YOR070C, strain gyp1, hits give low values",1
same,normalized growth,"S. cerevisiae deletion strains, locus YOR080W, strain dia2, hits give low values",1
same,normalized growth,"S. cerevisiae deletion strains, locus YOR083W, strain WHI5, hits give low values",1
same,normalized growth,"S. cerevisiae deletion strains, locus YOR106W, strain vam3, hits give low values",0.976
same,normalized growth,"S. cerevisiae deletion strains, locus YOR136W, strain idh2, hits give low values",1
same,normalized growth,"S. cerevisiae deletion strains, locus YOR144C, strain elg1, hits give low values",0.99
same,normalized growth,"S. cerevisiae deletion strains, locus YOR184W, strain ser1, hits give low values",0.989
same,normalized growth,"S. cerevisiae deletion strains, locus YOR231W, strain MKK1, hits give low values",0.875
same,normalized growth,"S. cerevisiae deletion strains, locus YOR265W, strain rbl2, hits give low values",0.991
same,normalized growth,"S. cerevisiae deletion strains, locus YOR270C, strain vph1, hits give low values",0.974
same,normalized growth,"S. cerevisiae deletion strains, locus YOR290C, strain snf2, hits give low values",0.989
same,normalized growth,"S. cerevisiae deletion strains, locus YOR316C, strain cot1, hits give low values",0.997
same,normalized growth,"S. cerevisiae deletion strains, locus YPL051W, strain arl3, hits give low values",1.01
same,normalized growth,"S. cerevisiae deletion strains, locus YPL055C, strain LGE1, hits give low values",1
same,normalized growth,"S. cerevisiae deletion strains, locus YPL078C, strain atp4, hits give low values",1
same,normalized growth,"S. cerevisiae deletion strains, locus YPL106C, strain sse1, hits give low values",0.964
same,normalized growth,"S. cerevisiae deletion strains, locus YPL240C, strain hsp82, hits give low values",0.976
same,normalized growth,"S. cerevisiae deletion strains, locus YPL256C, strain CLN2, hits give low values",0.905
same,normalized growth,"S. cerevisiae deletion strains, locus YPR119W, strain clb2, hits give low values",0.988
same,normalized growth,"S. cerevisiae deletion strains, locus YPR141C, strain kar3, hits give low values",1.02
same,normalized growth,"S. cerevisiae deletion strains, locus YPR163C, strain tif3, hits give low values",0.995
same,normalized growth,"S. cerevisiae deletion strains, locus YPR167C, strain met16, hits give low values",0.991
same,normalized growth,"S. cerevisiae deletion strains, strain wtn01, hits give low values",0.985
same,normalized growth,"S. cerevisiae strains, strain wild type, hits give low values",1
